ERa SRC1 pot: enhancers of ERα–SRC-1 coactivator binding, primary screen, biochemical, TR-FRET, ERα LBD, low estradiol; Estrogen receptor (Homo sapiens), P03372; TR-FRET ERalpha-LBD/SRC-Cy5 coactivator binding, 2 h; 100 = basal binding, no effect; coactivator binding (% of control), % at 25.6 µM; hit rate 1.3% among 86,000; in the data active = activity above about 200%;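 also: binding measured in presence of low estradiol as agonist stimulus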
HePTP inh: inhibitors of human HePTP phosphatase, primary screen, biochemical, absorbance, leukemia target. hit rate 0.64% among 110,000. Tyrosine-protein phosphatase non-receptor type 7 (Homo sapiens), P35236. recombinant HePTP phosphatase activity, OD absorbance. inhibition, % at 20 µM. AID 521, 2006; in the data active = inhibition above about 50%
Smad3 FoxH1 inh: Smad3/FoxH1 peptide binding inhibitors, primary screen, biochemical, TR-FRET. Mothers against decapentaplegic homolog 3 (Homo sapiens), P84022. TR-FRET Smad3/Dy647-FoxH1 peptide binding, europium anti-His. inhibition, % at 25 µM. hit rate 0.29% among 88,000;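 active = compounds that reduce the energy-transfer binding signal between the protein and its labelled peptide by more than half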
Target sequence (P84022 whole entry, looked up): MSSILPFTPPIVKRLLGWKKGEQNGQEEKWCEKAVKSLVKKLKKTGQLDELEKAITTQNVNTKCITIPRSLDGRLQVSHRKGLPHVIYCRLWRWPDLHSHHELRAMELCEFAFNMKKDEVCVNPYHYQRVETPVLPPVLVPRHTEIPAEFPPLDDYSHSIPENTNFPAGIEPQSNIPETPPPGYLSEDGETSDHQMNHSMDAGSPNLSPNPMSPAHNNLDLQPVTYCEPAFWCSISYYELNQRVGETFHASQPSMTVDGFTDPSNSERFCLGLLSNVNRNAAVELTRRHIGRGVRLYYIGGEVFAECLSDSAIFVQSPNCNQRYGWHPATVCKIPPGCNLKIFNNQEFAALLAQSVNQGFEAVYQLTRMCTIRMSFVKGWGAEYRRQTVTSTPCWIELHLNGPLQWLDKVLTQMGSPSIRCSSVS
ERb SRC1 inh: inhibitors of ERβ-SRC1 coactivator interaction, primary screen, biochemical, TR-FRET, ERβ LBD, SRC-1 peptide | hit rate 1.3% among 86,000 | AID 633, 2007 | TR-FRET ER-beta LBD / SRC1-Cy5 peptide binding; receptor agonist-loaded with 1 µM estradiol | Estrogen receptor beta (Homo sapiens), Q92731 | inhibition, % at 25.6 µM;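 active = compounds whose percent inhibition of the receptor-coactivator binding signal exceeds about 50% in the single-dose screen, limit read from the data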
Candida biofilm: clotrimazole potentiators killing Candida biofilms, primary screen, with clotrimazole, Alamar Blue; C. albicans biofilm + clotrimazole; inhibition, % at 6 µM; hit rate 0.14% among 85,000; AID 834, 2007;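 active = inhibition above 20%; inactive = inhibition below 20%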;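 also: preformed 24 hr biofilms exposed to compound for 48 hr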
ERa coact inh: ERα–SRC-1 coactivator interaction inhibitors, primary screen, biochemical, TR-FRET, ERα LBD, estradiol-bound; TR-FRET ER-alpha LBD / SRC-1 peptide; hit rate 1.7% among 86,000; inhibition, % at 25.6 µM; Estrogen receptor (Homo sapiens), P03372; AID 629, 2007; in the data active = inhibition above about 50%
Numbers stand for hits; i = inactive; nt = no result given; [ ] = another dose, or the depositor's remark. An excerpt weighted towards active compounds, which were near 2.9% of everything screened.

SMILES	ERa SRC1 pot	HePTP inh	Smad3 FoxH1 inh	ERb SRC1 inh	Candida biofilm	ERa coact inh
Cc1ccc(-c2nnc(CSc3nc4cc5c(cc4cc3C)OCO5)o2)cc1	206[fluorescence artefact?]	i	i	60	i	77[fluorescence artefact?]
O=C(COC(=O)C1CC2C=CC1C2)NCc1ccco1 (stereo not drawn)	i	i	i	57	i	72[fluorescence artefact?]
Cc1cc(C)n(-c2nc(SCCN(C)C)c3c4c(sc3n2)CCCC4)n1	i	nt	i	i	i	i
COc1ccc(CC(=O)NNC(C)=O)cc1OC	nt	i	nt	nt	nt	nt
Cc1ccc(-n2nc(C)c3c(-c4cccs4)c(C#N)c(N)nc32)cc1	210[fluorescence artefact?]	i	i	i	i	i
COC(=O)C(CCCCNC(=O)OCc1ccccc1)NC(=O)CN (stereo not drawn)	i	i	i	i	i	91[fluorescence artefact?]
COC(=O)c1[nH]c2ccc(C)cc2c1NC(=O)CN1CCCc2ccccc21	i	i	i	54	i	77[fluorescence artefact?]
CCOc1ccc(N2C(=O)NC(=O)/C(=C\c3ccc(Br)o3)C2=O)cc1	nt	93	nt	nt	nt	nt
C=CCSc1nc(N)c(C#N)c(-c2cccs2)c1C#N	nt	i	nt	nt	nt	nt
O=c1c2c(nc3cc(-c4cccs4)[nH]n13)CCS2	nt	i	nt	nt	nt	nt
COc1ccc(C(=O)Nc2nc3cc(OC)c(OC)cc3c(=O)[nH]2)cc1	434	i	i	i	i	i
Cn1cccc1Cc1nnc(SCC(=O)NC2CCCC2)n1-c1ccc(F)cc1	i	i	i	i	i	i
O=C1NN(c2ccccc2)C(=O)/C1=C/c1ccco1	nt	i	nt	nt	nt	nt
Cn1cnnc1SCC(=O)Nc1sccc1C#N	i	i	i	i	i	i
O=C(CSc1ncc(-c2ccccc2)[nH]1)Nc1ccc(F)cc1	nt	i	nt	nt	nt	nt
O=C(O)CC(Cn1[nH]nnc1=S)c1ccccc1 (stereo not drawn)	i	nt	i	52	i	i
Cc1cc(OCC(=O)Nc2cc(-c3nn4c(C)nnc4s3)ccc2C)ccc1Cl	621[fluorescence artefact?]	i	i	i	i	i
CCN1CCN(CC(O)COc2ccccc2C(C)(C)C)CC1 (stereo not drawn)	nt	i	nt	nt	nt	nt
Cc1ccc2nc(-c3ccc(N)cc3)cc(-c3ccccc3)c2c1	nt	i	nt	nt	nt	nt
CCOc1ccc(Nc2oc(-c3ccccc3Cl)nc2C#N)cc1	i	nt	i	i	i	71
Cn1c(=O)c2ncn(CC(=O)Nc3ccc4oc(-c5cccc6ccccc56)nc4c3)c2n(C)c1=O	i	i	i	i	i	75[fluorescence artefact?]
O=C(/C=C/c1ccco1)c1c(-c2ccccc2)c2cc(Cl)ccc2[nH]c1=O	nt	i	nt	nt	nt	nt
Cc1ccc(S(=O)(=O)N2CCN(C(=O)COc3ccc(-c4nnco4)cc3)CC2)cc1	i	i	i	i	i	i
COc1ccccc1NC(=O)COc1ccc(C(=O)OCC(=O)N2CCCC2=O)cc1OC	349[fluorescence artefact?]	i	i	i	i	i
COc1cc(/C=C2/SC(=S)NC2=O)ccc1OC(=O)c1ccccc1Br	nt	i	nt	nt	nt	nt
SMILES	ERa SRC1 pot	HePTP inh	Smad3 FoxH1 inh	ERb SRC1 inh	Candida biofilm	ERa coact inh
COc1ccc(Cl)cc1C(=O)NCCCN(C)C	nt	i	nt	nt	nt	nt
CCCCc1c(C)[nH]c2ccc(OC)cc2c1=S	nt	i	nt	nt	nt	nt
CCOC(=O)c1sc(NC(=O)CNC(=O)Cn2cnc3sc(C)c(C)c3c2=O)nc1C	226	i	i	i	i	i
Nc1nc(-c2ccccc2)cc(N2CCOCC2)n1	nt	106	nt	nt	nt	nt
O=C1NC(=S)N(c2ccccc2F)C(=O)/C1=C/c1ccc(I)o1	nt	104	nt	nt	nt	nt
Cc1onc(-c2ccccc2)c1C(=O)OCC(=O)Nc1ccc2c(c1)OCO2	i	i	i	i	i	i
O=C(CSc1nnc(-c2cccs2)n1-c1ccccc1)NCc1ccc2c(c1)OCO2	i	i	i	i	i	i
Cc1cccc(NC(=O)c2cnc3scc(C)n3c2=O)c1	336[fluorescence artefact?]	i	i	i	i	i

Bioassay records (PubChem BioAssay)
